Measured values: publication PMC4336329 (PLoS ONE, 2015)
Hit rate of the full screen: of about 310,000 compounds, about 14,000 (4.5%) showed an effect of 50% or more. The effect is printed as a negative number. The list comes from a sample in which strong results are over-represented; it also holds similar structures and randomly drawn compounds.

Each molecule was assayed against human ether-à-go-go-related gene (hERG) potassium channel (human, UniProt Q12809) (assay: primary screen, population patch clamp on CHO cells stably expressing hERG; higher = less effect of the substance).
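Further: peak tail current of the secondary pulse compared with the same well before compound.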

human ether-à-go-go-related gene (hERG) potassium channel, sequence (Q12809 whole entry, looked up): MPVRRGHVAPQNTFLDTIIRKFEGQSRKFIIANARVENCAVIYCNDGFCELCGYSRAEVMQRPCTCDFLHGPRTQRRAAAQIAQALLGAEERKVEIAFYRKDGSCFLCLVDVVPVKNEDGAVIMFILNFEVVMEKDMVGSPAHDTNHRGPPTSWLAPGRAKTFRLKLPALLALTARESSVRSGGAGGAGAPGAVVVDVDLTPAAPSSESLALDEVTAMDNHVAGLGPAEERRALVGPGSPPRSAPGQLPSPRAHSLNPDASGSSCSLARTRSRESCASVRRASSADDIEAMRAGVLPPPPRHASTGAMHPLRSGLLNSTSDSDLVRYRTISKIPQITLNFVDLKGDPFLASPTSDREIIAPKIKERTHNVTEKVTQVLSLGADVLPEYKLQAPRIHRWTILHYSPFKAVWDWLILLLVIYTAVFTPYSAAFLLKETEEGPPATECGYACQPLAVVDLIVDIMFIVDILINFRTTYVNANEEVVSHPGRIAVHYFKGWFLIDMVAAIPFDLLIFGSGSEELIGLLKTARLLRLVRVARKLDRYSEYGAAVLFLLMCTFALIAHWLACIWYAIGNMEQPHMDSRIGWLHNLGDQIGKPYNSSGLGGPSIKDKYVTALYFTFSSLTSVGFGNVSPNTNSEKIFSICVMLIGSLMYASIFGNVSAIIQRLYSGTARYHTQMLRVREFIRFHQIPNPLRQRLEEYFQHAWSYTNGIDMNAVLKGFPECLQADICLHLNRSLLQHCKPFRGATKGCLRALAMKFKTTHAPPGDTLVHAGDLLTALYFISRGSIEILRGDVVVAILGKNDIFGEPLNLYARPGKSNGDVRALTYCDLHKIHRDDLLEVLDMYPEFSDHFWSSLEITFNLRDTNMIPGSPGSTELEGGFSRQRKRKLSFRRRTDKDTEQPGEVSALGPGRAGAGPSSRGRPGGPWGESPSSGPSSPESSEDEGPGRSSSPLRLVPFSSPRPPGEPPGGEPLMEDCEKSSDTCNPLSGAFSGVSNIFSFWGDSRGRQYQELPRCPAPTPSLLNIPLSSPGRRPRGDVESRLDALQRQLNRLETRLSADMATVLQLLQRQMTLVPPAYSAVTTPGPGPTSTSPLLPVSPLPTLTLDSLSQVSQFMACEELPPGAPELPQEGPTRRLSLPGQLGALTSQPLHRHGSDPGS

Row | SMILES | hERG current change (%, negative = inhibition) at 10uM [%]
1 | O=C(c1ccccc1)N1CCCCC(Sc2nnc3ccccn23)C1=O (stereo not shown) | 5.24
2 | Cc1ccc(-c2nn3c(C)nnc3s2)cc1NCc1c(F)cccc1Cl | 2.39
3 | Cc1ccc(CN2CCNC(=O)C2CC(=O)N(Cc2c(C)nn(C)c2C)C2CC2)o1 (stereo not shown) | 23.9
4 | CCCn1c(=N)c(S(=O)(=O)c2ccccc2)cc2c(=O)n3ccccc3nc21 | -15.6
5 | O=[N+]([O-])c1ccc(N2CCCCC2)c2ncccc12 | -23.7
6 | CCc1ccc(-c2nc(CN3CCC(C(=O)NCCN(CC)c4ccccc4)CC3)c(C)o2)cc1 | -69.5
7 | c1ccc(C2CN3CCC2CC3)cc1 (stereo not shown) | -5.74
8 | CCN(CC(=O)NCc1cccs1)S(=O)(=O)c1c(F)cccc1F | 0.594
9 | CCc1ccc(-c2cc(C(=O)NCc3ccco3)c3ccccc3n2)s1 | -9.4
10 | Cc1ccc(CN(C)Cc2cc(=O)oc3cc(C)c(Cl)cc23)cc1 | 14.9
11 | O=C(CCc1ccccc1)NCCCNC(=O)CCc1ccccc1 | 7.49
12 | CCCCN(C(=O)Cc1ccc(S(=O)(=O)N2CCOCC2)s1)c1c(N)n(CCCC)c(=O)[nH]c1=O | 0.586
13 | CCCCc1nc(SCC(=O)N2CCCC2)c2c(=O)n(C)c(=O)n(C)c2n1 | -23
14 | CCCn1c(=O)c(C(=O)NNS(=O)(=O)c2ccc(NC(=O)OC)cc2)c(O)c2ccccc21 | 9.85
15 | O=C(c1ccc2c(c1)ncn2C1CCCCCC1)N1CCC2(CC1)OCCO2 | -2.37
16 | COC(=O)c1[nH]c2cc(OC)ccc2c1NC(=O)CCN1CCN(c2ccccc2)CC1 | -67
17 | O=C(Nc1cccc(S(=O)(=O)N2CCOCC2)c1)C(c1ccccc1)N1CCCCC1 (stereo not shown) | -37.9
18 | Cc1ccc(SCc2nc(-c3ccccc3)no2)cc1 | 2.3
19 | COc1ccc(S(=O)(=O)c2c(O)c3ccc(C(=O)Nc4ccccc4F)cc3[nH]c2=O)cc1 | -0.579
20 | CCCCN(C)CCNC(=O)CN1C(=O)CSc2ccc(S(=O)(=O)N3CCCCC3)cc21 | -50.6
21 | O=C(CSc1nc2ccccc2c2nc3ccccc3n12)NCc1ccco1 | -8.55
22 | C=CCNC(=O)COC(=O)CCC(=O)c1cccs1 | 1.42
23 | Cc1ccccc1NC1=NS(=O)(=O)c2ccccc21 | 4.25
24 | CC(C)CC(c1nnnn1CCc1ccccc1)N1CCN(C(=O)c2ccco2)CC1 (stereo not shown) | -46.6
25 | COc1cc(CCC(=O)Nc2nccs2)cc(OC)c1OC | 3.1
26 | CCN(Cc1ccc(NC(C)=O)cc1)CC1CCCN(CCc2cccc(F)c2)C1 (stereo not shown) | -24.4
27 | Cc1ccc(Cn2nc(C)c3cc(C(=O)OCC(N)=O)sc32)cc1 | 7.64
28 | CCCCCc1cc(=O)oc2c(C(CCN3CCCC(C)C3)c3cc(OC)c(OC)c(OC)c3)c(OC)cc(OC)c12 (stereo not shown) | -64.4

Row | SMILES | hERG current change (%, negative = inhibition) at 10uM [%]
29 | Cc1ccc2nc(C)cc(N/N=C/c3ccccc3O)c2c1 | 2.38
30 | CC(C)C(c1nnnn1Cc1ccco1)N1CCN(C2CCCC2)CC1.Cl (stereo not shown) | -3.68
31 | COc1ccc(N2CCN(CC(O)COc3ccc4c(c3)CCC4)CC2)cc1.Cl (stereo not shown) | -48.3
32 | O=C(NCc1ccc(OC(F)(F)F)cc1)C1CC(c2ccccc2[N+](=O)[O-])=NO1 (stereo not shown) | -68.3
33 | CCOc1cc(-c2sc(Nc3cc(C)ccc3OC)n[n+]2-c2ccccc2)ccc1OC.[Cl-] | -68.7
34 | CSc1cccc(NC(=S)N(CCC(C)C)C2CCN(C(C)C)CC2)c1 | -52.5
35 | COc1ccc(NC(=O)c2ccc(COc3ccccc3)o2)c(OC)c1 | -7.06
36 | Cc1cc(C(=O)N/N=C\c2ccc(COc3ccc([N+](=O)[O-])cc3)o2)ccc1[N+](=O)[O-] | -7.77
37 | Clc1ccc(-n2c(SC/C=C/c3ccccc3)nnc2-c2cccnc2)cc1 | -50.3
38 | COc1cc([N+](=O)[O-])ccc1NC(=O)NCc1ccco1 | 10.9
39 | Cc1c(C(=O)Nc2ccccc2)cnn1-c1ccccc1 | -3.03
40 | O=C(O)C1CCN(C(=O)COc2ccc(Br)cc2)CC1 | 38
41 | CC(=O)c1c(N2CCN(C(=O)c3ccco3)CC2)nc(=S)n(-c2ccccc2)c1C | -1.95
42 | CC(NC1CCCCC1)C(O)C12CC3CC(CC(C3)C1)C2.Cl (stereo not shown) | -16.4
43 | Cc1cc(-n2cnnn2)cc(C)c1S(=O)(=O)NCCOc1ccccc1 | -38.5
44 | Cc1cc(C)c(CN2CCC(n3nccc3NC(=O)c3ccccc3Cl)CC2)cc1C | -50.8
45 | COc1cc(C(C)=O)ccc1OCC(O)CN1CCN(c2ccc(F)cc2)CC1 (stereo not shown) | -39
46 | CCCN1CCN(CC(O)COC(c2ccc(OC)cc2)c2ccc(OC)cc2)CC1.O=C(O)C(=O)O (stereo not shown) | -30.2
47 | COc1ccc(Cl)cc1NC(=O)CSc1nnc(COc2ccccc2)n1N | -5.96
48 | CN(/N=C/c1ccc(N(C)C)cc1)C1=NS(=O)(=O)c2ccccc21 | 20.6
49 | CN1CCC(OC(=O)c2ccccc2)CC1.Cl | 7.92
50 | O=C(NCC1CCCO1)c1cccc(NC(=O)c2ccco2)c1 (stereo not shown) | 0.813
51 | CCN(CC)CCN(C(=O)c1ccc2c(c1)OCCO2)c1nc2cc3c(cc2s1)OCO3.Cl | -67.3
52 | Cc1ccc(S(=O)(=O)N2CCC(C)CC2)c([N+](=O)[O-])c1 | -12.9
53 | O=C(C1CCN(c2ccc(N3CCOCC3)nn2)CC1)N1CCN(c2ccc(F)cc2)CC1 | -47.4
54 | Cc1cccc(-c2sc(Nc3ccccc3)n[n+]2-c2ccccc2)c1.[Cl-] | -72
55 | COc1ccc(C(=O)O)cc1S(=O)(=O)Nc1ccc(C)cc1 | 23.1
